# Measured values from PubChem BioAssay (NCATS).
# Inconclusive results are not listed. Values without a mark were called inactive. Active and inactive are the calls of the source. The call rests on the fitted dose curve; in most records, active means well fitted curve in the direction sought with a large enough effect in the signal ratio; inconclusive means small, poorly fitted or top-dose-only effect, or a change in a side signal; inactive means no such curve, though single readings can be large or run the other way; the % refers to the signal ratio.
# Biological target: Tumor necrosis factor (Homo sapiens) (UniProt P01375)
# Sequence (P01375 whole entry, looked up): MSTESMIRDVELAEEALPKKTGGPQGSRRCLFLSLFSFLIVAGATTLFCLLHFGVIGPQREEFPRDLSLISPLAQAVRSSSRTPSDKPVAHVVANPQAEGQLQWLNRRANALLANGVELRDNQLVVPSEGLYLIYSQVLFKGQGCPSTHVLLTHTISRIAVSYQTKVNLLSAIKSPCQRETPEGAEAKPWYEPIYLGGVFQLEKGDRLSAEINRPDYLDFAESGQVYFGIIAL
# Experiment: qHTS assay to identify small molecules that stimulate Tumor Necrosis Factor-alpha (TNF-alpha) secretion (AID 651757); further: 0% is about no effect
# Details: Human cells, HTRF 665/615 ratio; series mostly up to 92.2 µM; activation (TNF-alpha secretion): at the top concentration
# Text: National Center for Advancing Translational Sciences [NCATS]
# NIH Chemical Genomics Center [NCGC]
# National Institutes of Environmental Health Sciences [NIEHS]
# National Toxicology Program [NTP]
# Tumor Necrosis Factor-alpha (TNF-alpha), a secreted cytokine, plays an important role in inflammatory diseases and immune disorders. TNF-alpha, a 17 kDa cytokine, is mainly secreted by activated macrophages and monocytes in response to several inflammatory and immunological stimuli. To study the effect of environmental chemicals on TNF-alpha secretion, a homogeneous TNF-alpha assay was developed using Time Resolved fluorescence (HTRF) technology based on Time Resolved Fluorescent Resonance Energy Transfer (TR-FRET) (Leister et al., Current Chemical Genomics, 5:21-29, 2011). This assay allows measuring TNF-alpha secreted from the cells in a 1536-well plate format.
# THP-1 cells were dispensed at 3000 cells/5ul/well in 1536-well white solid plates. After addition of 23 nl of compound, positive controls and DMSO only, the assay plates were incubated at 37 C for 17 hrs, followed by addition of 5 uLof mixture of cryptate labeled and XL665 labeled anti-TNF-alpha antibodies. After the assay plates were incubated at room temperature for 3 hr, the plates were measured by an EnVision plate reader.
Compound,activation (TNF-alpha secretion) [%],outcome
Oc1ccc(Cl)cc1Cc1ccccc1,0.0298,
OCCOc1ccccc1,0.166,
N[C@@H](Cc1ccc(N(CCCl)CCCl)cc1)C(=O)O,0.457,
CNCC(O)c1ccc(O)cc1 (stereo unspecified),-0.135,
C[C@]12C/C(=C/O)C(=O)C[C@@H]1CC[C@@H]1[C@@H]2CC[C@@]2(C)[C@H]1CC[C@]2(C)O,-0.152,
NCC(O)c1ccc(O)cc1 (stereo unspecified),0.0033,
Clc1ccc(COC(Cn2ccnc2)c2ccc(Cl)cc2Cl)cc1 (stereo unspecified),-0.0829,
Oc1ccccc1-c1ccccc1,0.452,
CCCC(C)(COC(N)=O)COC(=O)NC(C)C (stereo unspecified),0.152,
CCOP(=S)(OCC)Oc1cc(C)nc(C(C)C)n1,0.197,
Oc1cccc2cccnc12,,inactive
